According to the supplement of paper PMC10849652:
Targets with a hit are over-represented here; the source holds about 7,900 in all. About 0.6% of all pairs of compound and target were hits.

Columns and labels:
Assay in all cases: log2 fold change, soluble protein after heating vs DMSO (PISA); higher = thermal stabilisation; K562 cells, 10 uM, 30 min; active = over 0.2 and 3.5 SD of the protein, either way, in both replicates (recomputed)
[1] = compound: CC1=C(C=C(C=C1)NC(=O)C2=CC(=CC=C2)C(C)(C)C#N)NC3=CC4=C(C=C3)N=CN(C4=O)C
In short: (§1)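 Soluble protein was quantified by TMTpro 16plex LC-MS/MS after channel sums were equalised. It was obtained as the supernatant after 21,000xg for 90 min from pooled aliquots of K562 cells (2×10^6 cells/mL, 10 μM compound, 30 min) heated for 3 min across 48°C-58°C and extracted in PBS with 0.5% NP-40 at 4°C. Thermal stability values are relative to control samples and come from duplicates. They are given as log2 fold changes.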

[2] = compound: CC1=C(C=C(C=C1)NC(=O)C2=CC(=CC=C2)N(C)C)NC(=O)C3=CC=C(C=C3)O
In short: as §1

[3] = compound: CC1=CC=C(C=C1)SC2=C3C=C(SC3=CN=C2)C(=O)N
In short: as §1

[4] = compound: CC1=NC(=CC=C1)C2=C(N=C(N2)C(C)(C)C)C3=CC4=NC=CN=C4C=C3
In short: as §1

Nexturastat A = compound: CCCCN(Cc1ccc(C(=O)NO)cc1)C(=O)Nc1ccccc1 [Nexturastat A]
In short: as §1

vemurafenib = compound: CCCS(=O)(=O)Nc1ccc(F)c(C(=O)c2c[nH]c3ncc(-c4ccc(Cl)cc4)cc23)c1F [vemurafenib]
In short: as §1

[5] = compound: CCCS(=O)(=O)Nc1ccc(F)c(C(=O)c2c[nH]c3ncc(Cl)cc23)c1F
In short: as §1

[6] = compound: CCCc1cc(C)[nH]c(=O)c1CNC(=O)c1cc(-c2ccnc(N3CCN(C)CC3)c2)cc2c1cnn2C(C)C
In short: as §1

givinostat = compound: CCN(CC)Cc1ccc2cc(COC(=O)Nc3ccc(C(=O)NO)cc3)ccc2c1 [givinostat]
In short: as §1

barasertib = compound: CCN(CCCOc1ccc2c(Nc3cc(CC(=O)Nc4cccc(F)c4)[nH]n3)ncnc2c1)CCOP(=O)(O)O [barasertib]
In short: as §1

[7] = compound: CC[C@@H]1C(=O)N(C)c2cnc(Nc3ccc(C(=O)NC4CCN(C)CC4)cc3OC)nc2N1C1CCCC1
In short: as §1

volasertib = compound: CC[C@@H]1C(=O)N(C)c2cnc(Nc3ccc(C(=O)N[C@H]4CC[C@H](N5CCN(CC6CC6)CC5)CC4)cc3OC)nc2N1C(C)C [volasertib]
In short: as §1

[8] = compound: CC[C@H](C)N1C=C(C2=C(C=C(C=C21)C3=CN=C(C=C3)N4CCNCC4)C(=O)NCC5=C(C=C(NC5=O)C)C)C
In short: as §1

epoxomicin = compound: CC[C@H](C)[C@@H](C(=O)N[C@@H]([C@@H](C)O)C(=O)N[C@@H](CC(C)C)C(=O)[C@]1(CO1)C)NC(=O)[C@H]([C@@H](C)CC)N(C)C(=O)C [epoxomicin]
In short: as §1

[9] = compound: CCn1c(C(=O)N(C2CC2)C2CC2)cc2c3c(ncn3C)c(Nc3cc(C)n(C)n3)nc21
In short: as §1

[10] = compound: CCn1cc(-c2ccnc3[nH]c(-c4cccc(CN(C)C)c4)cc23)c(-c2ccc(NC(=O)N(C)C)cc2)n1
In short: as §1

[11] = compound: CN(C)CC(=O)Nc1ccc2[nH]c(=O)c3ccccc3c2c1
In short: as §1

rosiglitazone = compound: CN(CCOC1=CC=C(C=C1)C[C@H]2C(=O)NC(=O)S2)C3=CC=CC=N3 (racemic) [rosiglitazone]
In short: as §1

[12] = compound: CN1C2=C(C3=C1C(=O)N(N=C3)CC4=CC(=CC=C4)N)SC(=C2)S(=O)C
In short: as §1

[13] = compound: CN1CCC(CNc2ccc3ncc(-c4cccc(OC(F)(F)F)c4)n3n2)CC1
In short: as §1

Measured: log2 fold change

COCH (UniProt O43405)
inactive: [1] 0.072 | [2] 0.053 | [3] 0.059 | [4] 0.005 | Nexturastat A 0.046 | vemurafenib -0.067 | [5] -0.05 | [6] 0.076 | givinostat -0.049 | barasertib 0 | [7] 0.117 | volasertib -0.08 | [8] -0.065 | epoxomicin -0.153 | [9] 0.054 | [10] 0.075 | [11] -0.127 | rosiglitazone -0.056 | [12] 0.007 | [13] 0.076

CSNK1A1 (UniProt P48729)
inactive: [1] -0.021 | [2] 0.03 | [3] -0.006 | [4] -0.12 | Nexturastat A 0.028 | vemurafenib -0.006 | [5] 0 | [6] 0.031 | givinostat 0.037 | barasertib 0 | [7] -0.011 | volasertib -0.117 | [8] 0.057 | epoxomicin 0.046 | [9] -0.016 | [10] 0.008 | [11] -0.179 | rosiglitazone -0.028 | [12] 0.072 | [13] -0.067

CMTR1 (UniProt Q8N1G2)
UniProt Q8N1G2, sequence (Q8N1G2 whole entry, looked up): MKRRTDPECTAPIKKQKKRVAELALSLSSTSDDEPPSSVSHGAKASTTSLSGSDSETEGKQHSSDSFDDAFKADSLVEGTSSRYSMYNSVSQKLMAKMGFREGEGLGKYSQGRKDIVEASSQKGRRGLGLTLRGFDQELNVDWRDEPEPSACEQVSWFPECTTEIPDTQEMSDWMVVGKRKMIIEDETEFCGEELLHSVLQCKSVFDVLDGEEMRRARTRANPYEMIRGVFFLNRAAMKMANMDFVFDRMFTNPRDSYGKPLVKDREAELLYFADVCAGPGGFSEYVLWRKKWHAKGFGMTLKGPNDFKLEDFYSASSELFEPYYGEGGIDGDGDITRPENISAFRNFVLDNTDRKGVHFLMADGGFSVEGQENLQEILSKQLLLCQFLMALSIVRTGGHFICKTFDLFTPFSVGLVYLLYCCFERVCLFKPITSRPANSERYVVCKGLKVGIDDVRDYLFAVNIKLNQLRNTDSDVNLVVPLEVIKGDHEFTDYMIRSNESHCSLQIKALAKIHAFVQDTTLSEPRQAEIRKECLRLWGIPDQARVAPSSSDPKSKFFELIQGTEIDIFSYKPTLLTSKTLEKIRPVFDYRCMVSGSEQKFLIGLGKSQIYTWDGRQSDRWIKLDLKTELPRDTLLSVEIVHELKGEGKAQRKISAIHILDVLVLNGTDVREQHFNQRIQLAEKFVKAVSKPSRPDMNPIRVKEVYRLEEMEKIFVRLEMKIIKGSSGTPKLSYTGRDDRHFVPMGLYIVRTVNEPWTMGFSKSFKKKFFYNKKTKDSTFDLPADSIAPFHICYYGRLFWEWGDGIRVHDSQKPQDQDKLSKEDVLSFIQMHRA
inactive: [1] -0.012 | [2] -0.003 | [3] -0.021 | [4] 0.083 | Nexturastat A -0.069 | vemurafenib 0.03 | [5] 0.005 | [6] -0.004 | givinostat -0.062 | barasertib 0.054 | [7] -0.053 | volasertib -0.199 | [8] 0.024 | epoxomicin 0.039 | [9] -0.01 | [10] -0.049 | [11] 0.038 | rosiglitazone 0.03 | [12] -0.055 | [13] -0.037

CCNK isoform 4 (UniProt O75909)
UniProt O75909, sequence (O75909 whole entry, looked up): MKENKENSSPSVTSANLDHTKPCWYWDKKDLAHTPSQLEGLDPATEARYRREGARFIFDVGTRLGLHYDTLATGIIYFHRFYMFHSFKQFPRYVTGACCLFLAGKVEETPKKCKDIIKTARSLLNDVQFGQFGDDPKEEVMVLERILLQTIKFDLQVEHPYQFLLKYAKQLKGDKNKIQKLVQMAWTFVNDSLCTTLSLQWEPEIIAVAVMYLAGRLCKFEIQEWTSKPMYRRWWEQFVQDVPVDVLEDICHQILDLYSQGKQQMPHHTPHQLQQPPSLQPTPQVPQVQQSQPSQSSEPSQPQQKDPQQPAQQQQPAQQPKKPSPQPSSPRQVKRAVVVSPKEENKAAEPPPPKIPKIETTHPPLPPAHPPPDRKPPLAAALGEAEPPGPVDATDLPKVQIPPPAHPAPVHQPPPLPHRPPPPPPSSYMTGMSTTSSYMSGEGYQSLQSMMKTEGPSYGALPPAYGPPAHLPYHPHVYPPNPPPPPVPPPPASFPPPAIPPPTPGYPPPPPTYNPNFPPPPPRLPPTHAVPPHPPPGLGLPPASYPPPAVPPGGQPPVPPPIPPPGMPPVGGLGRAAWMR
inactive: [1] 0 | [2] 0.032 | [3] -0.032 | [4] -0.011 | Nexturastat A 0.024 | vemurafenib -0.088 | [5] 0 | [6] 0.038 | givinostat 0.014 | barasertib -0.063 | [7] 0.099 | volasertib 0.045 | [8] -0.018 | epoxomicin -0.254 | [9] 0.025 | [10] 0.129 | [11] -0.051 | rosiglitazone -0.038 | [12] 0.105 | [13] 0.032

CLCN3 (UniProt P51790)
inactive: [1] -0.03 | [2] 0.046 | [3] 0.015 | [4] 0.034 | vemurafenib 0.014 | [5] 0.009 | [6] -0.107 | givinostat 0.02 | barasertib 0.053 | [7] 0.036 | volasertib -0.095 | [8] -0.037 | epoxomicin -0.015 | [9] 0.013 | [10] 0.065 | [11] 0.011 | rosiglitazone -0.018 | [12] -0.051 | [13] -0.213
active: Nexturastat A -0.313

COQ9 (UniProt O75208)
active: Nexturastat A -0.266
inactive: [1] 0.016 | [2] 0.045 | [3] 0.054 | [4] 0.064 | vemurafenib 0.041 | [5] -0.004 | [6] -0.006 | givinostat -0.006 | barasertib 0.046 | [7] -0.04 | volasertib -0.05 | [8] 0.001 | epoxomicin -0.041 | [9] -0.022 | [10] 0.002 | [11] 0.018 | rosiglitazone 0.025 | [12] -0.057 | [13] -0.135

CSNK2B (UniProt P67870)
UniProt P67870, sequence (P67870 whole entry, looked up): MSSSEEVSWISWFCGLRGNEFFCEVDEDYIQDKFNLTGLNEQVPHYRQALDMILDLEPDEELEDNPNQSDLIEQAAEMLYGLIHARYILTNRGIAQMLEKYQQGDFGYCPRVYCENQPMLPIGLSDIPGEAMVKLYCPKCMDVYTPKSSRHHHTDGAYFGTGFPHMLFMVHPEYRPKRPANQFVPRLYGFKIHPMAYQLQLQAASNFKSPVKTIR
inactive: [1] -0.019 | [2] 0.021 | [3] -0.032 | [4] 0.066 | Nexturastat A -0.021 | vemurafenib 0.026 | [5] 0.016 | [6] -0.034 | givinostat -0.03 | barasertib -0.008 | [7] -0.029 | volasertib 0.009 | [8] 0.043 | epoxomicin 0.019 | [9] 0.001 | [10] -0.051 | [11] 0.027 | rosiglitazone 0.034 | [12] -0.048 | [13] -0.176

CPSF7 isoform 3 (UniProt Q8N684)
inactive: [1] 0.015 | [2] 0.001 | [3] 0.014 | [4] 0.012 | Nexturastat A -0.003 | vemurafenib 0.018 | [5] 0.007 | [6] -0.016 | givinostat 0.01 | barasertib -0.044 | [7] 0.077 | volasertib 0.039 | [8] 0.053 | epoxomicin -0.042 | [9] 0.004 | [10] -0.015 | [11] -0.014 | rosiglitazone -0.029 | [12] -0.001 | [13] 0.006

CASC3 (UniProt O15234)
UniProt O15234, sequence (O15234 whole entry, looked up): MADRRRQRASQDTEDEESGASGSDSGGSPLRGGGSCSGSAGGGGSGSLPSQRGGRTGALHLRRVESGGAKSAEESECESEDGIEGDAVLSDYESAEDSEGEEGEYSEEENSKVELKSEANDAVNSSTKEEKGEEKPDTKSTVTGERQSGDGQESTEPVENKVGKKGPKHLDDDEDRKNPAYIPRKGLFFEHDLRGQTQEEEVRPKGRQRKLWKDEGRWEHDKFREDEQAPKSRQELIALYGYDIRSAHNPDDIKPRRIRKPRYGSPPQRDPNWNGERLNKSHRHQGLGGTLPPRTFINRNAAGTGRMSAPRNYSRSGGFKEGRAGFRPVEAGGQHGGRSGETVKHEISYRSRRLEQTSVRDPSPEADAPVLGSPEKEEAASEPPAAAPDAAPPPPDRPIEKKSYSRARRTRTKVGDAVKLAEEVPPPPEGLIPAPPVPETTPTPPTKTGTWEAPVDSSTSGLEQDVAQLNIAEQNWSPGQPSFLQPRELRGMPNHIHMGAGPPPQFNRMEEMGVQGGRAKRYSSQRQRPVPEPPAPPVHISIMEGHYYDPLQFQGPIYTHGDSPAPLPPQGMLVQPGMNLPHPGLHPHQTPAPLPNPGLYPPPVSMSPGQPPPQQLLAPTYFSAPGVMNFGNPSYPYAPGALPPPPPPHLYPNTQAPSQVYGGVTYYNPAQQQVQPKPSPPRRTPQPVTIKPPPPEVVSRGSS
inactive: [1] 0.043 | [2] -0.003 | [3] 0.009 | [4] -0.027 | Nexturastat A -0.004 | vemurafenib -0.156 | [5] -0.061 | [6] -0.065 | givinostat -0.045 | barasertib 0.043 | [7] 0.303 | volasertib 0.272 | [8] -0.068 | epoxomicin -0.058 | [9] 0.016 | [10] 0.087 | [11] -0.081 | rosiglitazone 0.015 | [12] 0.102 | [13] 0.02

CLSPN (UniProt Q9HAW4)
UniProt Q9HAW4, sequence (Q9HAW4 whole entry, looked up): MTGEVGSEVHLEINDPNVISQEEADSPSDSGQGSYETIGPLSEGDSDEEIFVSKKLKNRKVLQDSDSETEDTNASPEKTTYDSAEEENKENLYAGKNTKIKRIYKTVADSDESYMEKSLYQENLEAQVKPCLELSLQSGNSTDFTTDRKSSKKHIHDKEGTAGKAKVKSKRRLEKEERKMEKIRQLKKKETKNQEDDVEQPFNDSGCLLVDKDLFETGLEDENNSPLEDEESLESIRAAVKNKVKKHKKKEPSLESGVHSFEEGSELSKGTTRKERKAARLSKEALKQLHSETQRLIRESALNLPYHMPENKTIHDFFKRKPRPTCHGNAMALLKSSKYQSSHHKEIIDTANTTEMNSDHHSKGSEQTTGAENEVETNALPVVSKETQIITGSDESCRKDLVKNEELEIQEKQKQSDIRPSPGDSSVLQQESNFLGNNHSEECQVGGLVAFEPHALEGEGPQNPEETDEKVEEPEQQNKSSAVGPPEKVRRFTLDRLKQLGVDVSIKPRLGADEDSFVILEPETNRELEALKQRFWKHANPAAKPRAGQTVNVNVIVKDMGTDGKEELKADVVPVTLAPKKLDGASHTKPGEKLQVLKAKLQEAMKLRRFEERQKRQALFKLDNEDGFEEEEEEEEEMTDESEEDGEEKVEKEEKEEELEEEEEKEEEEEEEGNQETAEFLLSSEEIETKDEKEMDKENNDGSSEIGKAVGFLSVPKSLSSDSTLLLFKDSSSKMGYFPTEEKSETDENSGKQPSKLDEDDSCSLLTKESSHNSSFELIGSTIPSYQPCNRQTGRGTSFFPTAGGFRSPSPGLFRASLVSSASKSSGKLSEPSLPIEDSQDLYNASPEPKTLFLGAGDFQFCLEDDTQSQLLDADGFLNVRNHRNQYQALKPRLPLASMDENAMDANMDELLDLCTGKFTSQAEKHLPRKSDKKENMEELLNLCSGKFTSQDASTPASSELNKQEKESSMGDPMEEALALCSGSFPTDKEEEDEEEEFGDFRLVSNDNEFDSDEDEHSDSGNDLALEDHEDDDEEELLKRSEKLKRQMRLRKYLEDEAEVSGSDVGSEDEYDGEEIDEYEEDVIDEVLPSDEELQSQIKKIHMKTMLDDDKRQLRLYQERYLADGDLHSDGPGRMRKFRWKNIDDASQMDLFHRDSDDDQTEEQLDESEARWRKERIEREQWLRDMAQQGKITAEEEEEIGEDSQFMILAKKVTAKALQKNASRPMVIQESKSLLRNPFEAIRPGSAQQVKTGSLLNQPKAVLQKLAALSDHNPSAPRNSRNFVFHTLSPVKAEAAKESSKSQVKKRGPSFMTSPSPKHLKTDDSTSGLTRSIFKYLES
inactive: [1] -0.048 | [2] 0.003 | [3] -0.025 | [4] -0.035 | Nexturastat A 0.006 | vemurafenib 0.041 | [5] 0 | [6] -0.012 | givinostat -0.032 | barasertib 0.006 | [7] -0.017 | volasertib -0.159 | [8] -0.019 | epoxomicin 0.037 | [9] 0.062 | [10] 0.031 | [11] -0.048 | rosiglitazone -0.016 | [12] 0.04 | [13] -0.02

CHP1 (UniProt Q99653)
UniProt Q99653, sequence (Q99653 whole entry, looked up): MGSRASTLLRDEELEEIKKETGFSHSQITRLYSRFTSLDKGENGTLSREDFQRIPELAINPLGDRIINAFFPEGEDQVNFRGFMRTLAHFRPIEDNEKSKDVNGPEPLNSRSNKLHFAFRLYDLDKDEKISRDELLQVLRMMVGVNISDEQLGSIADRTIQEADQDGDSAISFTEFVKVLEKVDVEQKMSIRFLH
inactive: [1] -0.048 | [2] -0.016 | [3] -0.112 | [4] 0.021 | Nexturastat A 0.016 | vemurafenib 0.141 | [5] -0.042 | [6] 0.008 | givinostat -0.035 | barasertib 0.009 | [7] -0.069 | volasertib -0.036 | [8] 0.033 | epoxomicin 0.061 | [9] -0.006 | [10] -0.007 | [11] 0.063 | rosiglitazone -0.005 | [12] 0.034 | [13] -0.028

COA6 isoform 2 (UniProt Q5JTJ3)
UniProt Q5JTJ3, sequence (Q5JTJ3 whole entry, looked up): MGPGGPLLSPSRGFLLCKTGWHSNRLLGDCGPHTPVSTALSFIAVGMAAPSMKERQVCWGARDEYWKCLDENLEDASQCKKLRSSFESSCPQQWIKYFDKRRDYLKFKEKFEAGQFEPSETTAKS
active: [3] 0.767
inactive: [1] -0.054 | [2] -0.012 | [4] 0.036 | Nexturastat A 0.007 | vemurafenib -0.041 | [5] -0.009 | [6] -0.089 | givinostat -0.02 | barasertib -0.042 | [7] 0.045 | volasertib 0.04 | [8] -0.004 | epoxomicin 0.079 | [9] -0.069 | [10] 0.045 | [11] -0.023 | rosiglitazone -0.055 | [12] -0.16 | [13] 0.022

CCDC59 (UniProt Q9P031)
active: Nexturastat A 0.549
inactive: [1] -0.067 | [2] -0.017 | [3] -0.144 | [4] -0.213 | vemurafenib -0.037 | [5] 0.008 | [6] 0.113 | givinostat 0.086 | barasertib -0.013 | [7] 0.065 | volasertib 0.186 | [8] -0.006 | epoxomicin -0.067 | [9] -0.013 | [10] 0.088 | [11] -0.08 | rosiglitazone -0.064 | [12] 0.394 | [13] 0.176

CELF2 isoform 3 (UniProt O95319)
inactive: [1] 0.075 | [2] 0.01 | [3] 0.112 | [4] -0.006 | Nexturastat A -0.025 | vemurafenib 0.065 | [5] 0.005 | [6] -0.02 | givinostat -0.008 | barasertib 0.001 | [7] 0.115 | volasertib -0.028 | [8] 0.02 | epoxomicin 0.018 | [9] -0.027 | [10] 0.103 | [11] 0.006 | rosiglitazone -0.049 | [12] -0.04 | [13] 0.111

CEPT1 (UniProt Q9Y6K0)
UniProt Q9Y6K0, sequence (Q9Y6K0 whole entry, looked up): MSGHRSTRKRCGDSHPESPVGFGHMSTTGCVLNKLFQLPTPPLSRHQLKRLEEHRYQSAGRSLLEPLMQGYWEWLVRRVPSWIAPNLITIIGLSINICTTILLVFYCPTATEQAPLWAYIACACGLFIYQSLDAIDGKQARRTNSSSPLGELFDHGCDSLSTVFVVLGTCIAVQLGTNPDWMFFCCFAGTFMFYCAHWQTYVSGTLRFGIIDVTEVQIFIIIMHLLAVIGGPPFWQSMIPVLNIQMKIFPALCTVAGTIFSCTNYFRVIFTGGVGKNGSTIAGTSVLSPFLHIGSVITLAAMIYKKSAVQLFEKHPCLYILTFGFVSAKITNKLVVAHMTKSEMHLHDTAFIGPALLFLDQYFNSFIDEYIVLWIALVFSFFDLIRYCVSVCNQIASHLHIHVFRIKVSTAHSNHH
inactive: [1] 0.048 | [2] 0.068 | [3] 0.005 | [4] 0.069 | Nexturastat A -0.123 | vemurafenib 0.123 | [5] 0.016 | [6] -0.122 | givinostat -0.023 | barasertib 0.013 | [7] -0.186 | volasertib -0.231 | [8] -0.066 | epoxomicin -0.043 | [9] 0.039 | [10] -0.025 | [11] 0.059 | rosiglitazone 0.067 | [12] -0.072 | [13] 0.03

CCDC9 (UniProt Q9Y3X0)
UniProt Q9Y3X0, sequence (Q9Y3X0 whole entry, looked up): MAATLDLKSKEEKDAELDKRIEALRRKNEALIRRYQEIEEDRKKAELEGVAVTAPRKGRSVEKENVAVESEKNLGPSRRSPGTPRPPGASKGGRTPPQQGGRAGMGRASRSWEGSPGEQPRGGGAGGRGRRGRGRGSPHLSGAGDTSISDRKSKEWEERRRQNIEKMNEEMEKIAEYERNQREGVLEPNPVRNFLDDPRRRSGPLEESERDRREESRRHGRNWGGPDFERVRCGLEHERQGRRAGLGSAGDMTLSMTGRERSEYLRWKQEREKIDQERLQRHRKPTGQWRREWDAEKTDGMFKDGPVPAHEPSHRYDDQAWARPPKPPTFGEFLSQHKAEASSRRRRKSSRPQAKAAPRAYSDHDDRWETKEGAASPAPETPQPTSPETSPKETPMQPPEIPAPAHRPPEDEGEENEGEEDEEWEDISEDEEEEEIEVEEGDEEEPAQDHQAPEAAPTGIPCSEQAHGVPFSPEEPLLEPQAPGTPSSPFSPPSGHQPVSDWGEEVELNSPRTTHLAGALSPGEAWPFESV
inactive: [1] -0.042 | [2] 0.007 | [3] 0.019 | [4] 0.055 | Nexturastat A 0.119 | vemurafenib -0.007 | [5] -0.009 | [6] -0.004 | givinostat -0.069 | barasertib 0.021 | [7] 0.081 | volasertib 0.127 | [8] -0.051 | epoxomicin -0.018 | [9] 0.032 | [10] 0.051 | [11] 0.002 | rosiglitazone 0.021 | [12] 0.025 | [13] 0.009
